From PubChem BioAssay
IL-1B inflam inh: blocks inflammasome-driven IL-1 beta release; THP-1 LPS/ATP IL-1B secretion, AlphaLISA, 16 h; stronger effect = lower value; activity change, % at 57.5 µM; 360,000 tested, 4.7% active; AID 743279; in the data active = activity change below about -50%; inconclusive = mostly about -30% to -49%
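THP-1 cells pretreated 1 hr with compounds (up to 57.5 uM final), then stimulated with LPS (250 ng/mL final) plus ATP (1.25 mM final); secreted IL-1B measured by AlphaLISA after 16 hr, decreased signal indicating inhibition.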
VP16 counter: inhibits Gal4-VP16 luciferase reporter, ROR gamma counter-screen. Drosophila S2 Gal4-VP16 UAS-luciferase, luminescence, 20 h. 310,000 tested, 3.5% active. AID 2546. Potency, µM (doses to about 53.6 µM), inactives show at the top dose activity, negative = inhibition, actives largely listed as inhibitors;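 note: Gal4-VP16 expression switched on by copper sulfate through the metallothionein promoter; potency is the fitted concentration of half-maximal effect; nearly all actives have a fitted effect of over 50% in size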
RORgamma inh: ROR gamma (mouse) transcription inhibition. Drosophila S2 Gal4-RORgamma UAS-luciferase reporter, 20 h. Potency, µM (highest dose often 53.6 µM), inactives show at the top dose activity change, negative = inhibition, actives largely listed as inhibitors. 310,000 tested, 5.4% active. AID 2551; note: potency is the fitted concentration of half-maximal effect; nearly all actives have a fitted effect of over 60% in size
Target sequence (P51450 whole entry, looked up, the tested form may be a part): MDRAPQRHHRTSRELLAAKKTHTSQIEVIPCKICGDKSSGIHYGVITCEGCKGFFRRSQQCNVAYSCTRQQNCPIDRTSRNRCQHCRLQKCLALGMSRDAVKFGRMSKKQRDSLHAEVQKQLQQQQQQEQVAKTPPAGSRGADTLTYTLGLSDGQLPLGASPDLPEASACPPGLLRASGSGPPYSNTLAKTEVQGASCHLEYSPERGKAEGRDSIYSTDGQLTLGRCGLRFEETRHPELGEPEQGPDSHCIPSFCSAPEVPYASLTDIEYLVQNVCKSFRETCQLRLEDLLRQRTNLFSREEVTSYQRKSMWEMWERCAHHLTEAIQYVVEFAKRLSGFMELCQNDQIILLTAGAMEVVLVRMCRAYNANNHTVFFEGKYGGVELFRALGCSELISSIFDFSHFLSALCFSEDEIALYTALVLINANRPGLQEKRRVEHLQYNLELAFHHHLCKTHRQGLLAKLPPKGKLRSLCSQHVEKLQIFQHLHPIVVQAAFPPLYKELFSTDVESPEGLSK
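A Gal4/UAS one-hybrid system in insect cells: metallothionein-promoter Gal4–ROR gamma fusion plus Photinus luciferase reporter. Copper sulfate 700 uM final, 20 hr ambient incubation, luminescent detection after 10 min with reagent.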
TDP1 cell CPT: DT40-hTDP1 cell growth loss with CPT | 420,000 tested, 12% active | Potency, µM (doses to about 46.2 µM), for the others: top-dose activity change, negative = growth inhibition, most hits filed as inhibitors | AID 686979 | chicken DT40 Tdp1-/-;hTDP1 cells + 20 nM CPT, ATP luminescence, 48 h; note: potency is the fitted concentration of half-maximal effect; nearly all actives have a fitted effect of over 55% in size
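Cell growth measured by CellTiter-Glo luminescence after a minimum 48 h, 37 C compound exposure with 20 nM CPT in Tdp1-knockout DT40 cells stably expressing hTDP1, seeded 400/well; qHTS titration format.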
TDP1 cell noCPT: qHTS for Inhibitors of human tyrosyl-DNA phosphodiesterase 1 (TDP1): qHTS in cells in absence of CPT. DT40 Tdp1-/- hTDP1 cells, no CPT, ATP luminescence, 48 h. Potency, µM (series often up to 46.2 µM), without a hit: at the top dose activity change, negative = growth inhibition, hits mostly inhibitors. 420,000 tested, 15% active. AID 686978, 2013; note: potency is the fitted concentration of half-maximal effect; nearly all actives have a fitted effect of over 55% in size
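Luminescent ATP content (CellTiter-Glo) served as the growth readout. Knockout chicken DT40 cells expressing human TDP1 were exposed to compounds without camptothecin for a minimum 48 hr at 37 °C.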
LDHA block: LDHA (human) enzyme inhibition | 480,000 tested, 0.15% active | purified LDHA, NADH/diaphorase-resazurin fluorescence; stronger effect = lower value | P00338 | activity change, % (values are at about 110 or 230 µM); in the data active = activity change below about -30%; inconclusive = mostly about -25% to -30%;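 note: plate controls were DMSO wells for no effect and wells without enzyme for full effect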
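Human LDH5 at 2 nM final in Tris HCl pH 7.4 with 0.06 mM NADH and 0.2 mM pyruvate, reacted 5 minutes at room temperature. Remaining NADH coupled via diaphorase/resazurin; resorufin fluorescence read at 0 and 20 minutes, normalized to enzyme-free and DMSO wells.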
Numbers without * were called inactive; ? = inconclusive; . = not tested or not shown; ! = a repeat was not active; [ ] = dose if it differs, or a comment. A selection: hits, their analogues and other compounds. The true share with any hit is near 18%. Unless noted, calls come from the whole dose curve; as a rule, active = well fitted curve in the direction sought with a large enough effect; inconclusive = small, poorly fitted or top-dose-only effect, or another doubt; inactive = no such curve, though single readings can be large; an effect the other way counts as inactive or inconclusive. Unless noted, % is set by controls: 0 for no effect and ±100 for the full control effect.

SMILES	IL-1B inflam inh	VP16 counter	RORgamma inh	TDP1 cell CPT	TDP1 cell noCPT	LDHA block
Cc1nc(-c2ccc(S(=O)(=O)Nc3ccc(C)c(N(C)C)c3)cc2)co1	.	.	.	7.3µM*	18µM*	-1
N#C/C(=C(/O)CCl)c1nc2c(s1)CCc1ccccc1-2	-95*	-26%	-36%	12µM*	13µM*	24
CCOC(=O)C1(Cc2cccc(OC)c2)CCCN(Cc2nccn2CC)C1 (stereo not given)	-4	?	3.5µM*	15µM*	13µM*	-9
Cc1ccc(OCCn2cc(/C=C(\C#N)C(=O)NCC3CCCO3)c3ccccc32)cc1 (stereo not given)	-13	-6%	?	13µM*	10µM*	-9
O=C(c1sc2cc(F)ccc2c1Cl)N1CCN(c2ccccc2)CC1	-60*	?	27%	-7%	?	-3
COc1ccc(C(CC(=O)Nc2ccc(C(C)=O)cc2)N2Cc3ccccc3C2=O)cc1 (stereo not given)	.	.	.	-9%	-4%	-3
C[C@@H]1CN([C@@H](C)CO)C(=O)c2cccc(NC(=O)Nc3ccc(F)cc3)c2O[C@@H]1CN(C)Cc1ccc(Oc2ccccc2)cc1	19	.	.	13µM*	18µM*	7
COc1ccc(OC)c(N(C(=O)c2snc(C(N)=O)c2N)C(C(=O)NCc2ccccc2)c2ccc(O)cc2)c1 (stereo not given)	-79*	-15%	16%	?	?	3
CCOC(=O)c1c(NC(=O)c2nc(S(C)(=O)=O)ncc2Cl)sc(C(C)=O)c1C	.	.	.	0.58µM*	0.92µM*	1
CCOc1ccc(-c2cc3nc(C4CCN(C(=O)OC(C)(C)C)CC4)c(C(=O)Nc4ccc(C)cc4C)cn3n2)cc1	.	.	.	18µM*	21µM*	2
CCOC(=O)c1nc2ccccc2nc1NCc1ccccc1OC	.	.	.	.	.	-3
Cc1nc(N2CCN(c3ccccc3O)CC2)c2c(-c3ccccc3)csc2n1	-62*	2%	?	?	16µM*	14
CN(C(=S)Nc1cccnc1)c1ccc(O)cc1	5	-20%	32%	-23%	?	31
Cc1c(NC(=O)c2cc3cc(F)ccc3[nH]2)c(=O)n(-c2ccccc2)n1C	.	.	.	.	.	0
Cc1nc(N2CCN(C)CC2)c2cc(-c3ccccc3)sc2n1	-28	-4%	14%	-3%	-27%	-1
CC1(C)CC(=O)c2c(O)cc(OCC(=O)Nc3ccc(CCO)cc3)cc2O1	-13	-6%	38%	15µM*	21µM*	4
CC1CCCN(C(=O)c2ccc(CSc3nc4ccncc4n3Cc3ccccc3)cc2)C1 (stereo not given)	.	.	.	16µM*	23µM*	-3
COc1cc(CNC(=O)c2cc(-c3cc(Cl)ccc3OC)n[nH]2)cc(OC)c1	-9	.	.	?	?	-2
O=C1Cc2ccccc2C(=O)N1	107	.	.	1.5µM*	1.2µM*	15
O=C(O)/C(=C/c1cccs1)c1cccs1	.	.	.	.	.	-10
CCc1nc2c(OCc3ccc(Cl)cc3)cccn2c1N(C)C(=O)C1CC1	-5	.	.	?	?	-4
CC(Sc1cccc2cccnc12)C(=O)NC(=O)NC1CCCC1 (stereo not given)	.	.	.	.	.	9
O=C(Cc1ccc(F)cc1)Nc1cccc(S(=O)(=O)N2CCCC2)c1	-8	.	.	-3%	-22%	-10
O=C(O)CCCNC(=O)Cn1ccc2ccc(Cl)cc21	.	.	.	.	.	-7
COc1cccc(C(=O)Nc2ccc3nc(N4CCOCC4)cc(C)c3c2)c1	22	-3%	4%	16µM*	21µM*	-9
COc1ccc(-c2nc3ccccc3n3c(-c4cccc(C)c4)c4c(=O)n(C)c(=O)n(C)c4c23)cc1OC	.	.	.	16µM*	18µM*	-5
